Holding throughout (assay): NCI-60 one-dose screen, 48 h (100 = growth as untreated, 0 = no growth, -100 = all killed)
What all share (details): 10 µM unless noted

In experiment [1] the test system is DU-145 prostate.
Experiment [2] relates to MALME-3M melanoma.
For experiment [3], the system named is MDA-MB-231 breast.
In experiment [4] the test system is RXF 393 renal.
The subject of experiment [5] is SF-268 CNS.
For experiment [6], the system named is SF-295 CNS.
The subject of experiment [7] is SF-539 CNS.
In experiment [8] the test system is UACC-257 melanoma.
The test system of experiment [9] is M14 melanoma.
The subject of experiment [10] is K-562 leukemia.

Results on 26 molecules are retold here after PubChem BioAssay (NCI).

Structures are written as SMILES. This is part of a sample that, as a whole, favours compounds with a hit. Of some 83,000 tested, about 20% had one in any assay.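 Activity criterion: percent growth below 10, measured after cells in 96-well plates were exposed to a single compound concentration for 48 hours.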 A number with no mark means an inactive call. The source made the active and inactive calls.

Take `CC(=O)Oc1cccc(S(=O)(=O)n2cc(C(=O)C(=O)Nc3ccncc3)c3ccccc32)c1`: the growth in [1] is 104%; in experiment [2] it was 90.4%; in experiment [3] it was 66.1%; in experiment [4], 90.8%; in experiment [5], 103%; in experiment [6], 58.5%. For the same molecule, the values for the growth in experiment [7], in [8] and in experiment [9] were 86.7%, 93.9% and 102%, respectively.

As for `O=S(=O)(c1ccc(OCCO)cc1)c1ccc(OCCO)cc1`, the growth in experiment [10] is 101%; in experiment [2], 98.6%; in experiment [3], 112%; in experiment [4], 119%; in experiment [5] it was 122%; in experiment [6] it was 118%. For the same molecule, the growth was 110% in experiment [7], 85.7% in experiment [8] and 102% in experiment [9].

Consider `CC(O)CN1CCCCC1` (stereo unspecified), for which the growth is 117% in experiment [1]; 112% in experiment [2]; 105% in experiment [3]; 108% in experiment [4]; 101% in experiment [5]; 104% in experiment [6]. For the same molecule, the growth is 111% in experiment [7], 104% in experiment [8] and 105% in [9].

Turning to `C=C[C@@H]1C[C@H](O)Cc2ccccc2N1`, the growth in [1] was 115%; in [2], 113%; in experiment [3] it was 101%; in [4], 120%; in experiment [5] it was 107%; in experiment [6] it was 109%. Besides, the growth in experiment [7] is 101%; in experiment [8] it was 104%; in [9], 108%.

With `N#Cc1ccc(N2Cc3ccccc3OC3=C2C(=O)c2c(O)ccc(O)c2C3=O)cc1`, the growth in experiment [1] is -91.8% (active); in experiment [2], -56.4% (active); in [3] it was -8.93% (active); in [4], -50.5% (active); in [5], 7.68% (active); in [7] it was -17.5% (active). Further, the growth in [9] is -41.9% (active).

In the case of `O=C(O)/C=C/C(=O)c1ccc(Cl)cc1`, the growth in experiment [1] was 109%; in experiment [2], 110%; in experiment [3], 122%; in experiment [4], 125%; in experiment [5] it was 96.6%; in experiment [6], 123%. Also, the growth in experiment [7] was 107%; in [8], 93.2%; in experiment [9], 101%.

As for `COc1ccc(/C(C#N)=C/c2cc(OC)c(OC)c(OC)c2)cc1`, the growth in [1] is 82.7%; in experiment [10] it was 19%; in experiment [3], 58.1%; in [4], 56.7%; in experiment [5] it was 61.9%; in experiment [7], 23.1%. For the same molecule, the growth in [8] is 52.8%; in [9] it was 17.2%.

Turning to `C=COC(=O)CCCCCCCCC`, the growth is 114% in [1]; 104% in [2]; 102% in experiment [3]; 106% in experiment [4]; 101% in experiment [5]; 115% in experiment [6]. Also, the growth in [7] is 113%; in experiment [8] it was 107%; in [9], 108%.

In the case of `Cn1c(=O)c2[nH]c(C3CC=CCC3)nc2n(C)c1=O` (stereo unspecified), the growth in [1] is 101%; in experiment [2] it was 107%; in [3], 94.6%; in experiment [4], 115%; in experiment [5] it was 96%; in experiment [6], 89.5%. Further, the results for the growth in experiment [8] and in [9] were 116% and 111%, respectively.

Turning to `COc1ccc(-c2ccc(C)n2-c2ccc(-c3nc4cc(Cl)ccc4s3)cc2)cc1`, the growth is 112% in experiment [1]; 102% in [2]; 85.8% in experiment [3]; 114% in experiment [4]; 111% in experiment [5]; 96.6% in [6]. For the same molecule, the values for the growth in [7], in experiment [8] and in [9] were 109%, 107% and 107%, respectively.

Regarding `Cc1ccc2ccccc2c1C[n+]1ccccc1`, the growth in experiment [1] is 117%; in experiment [2], 108%; in experiment [3], 77.8%; in experiment [4] it was 105%; in [5], 106%; in experiment [6] it was 101%. Moreover, the values for the growth in experiment [7], in experiment [8] and in experiment [9] were 105%, 113% and 111%, respectively.

Consider `O=C(NCc1cn(Cc2cccc(Oc3ccccc3)c2)nn1)c1cccnc1Nc1ccc(F)cc1`, for which the growth in experiment [1] is 63.6%; in experiment [2], 67.5%; in [3], 42.2%; in experiment [4], 65.9%; in experiment [5] it was 67.7%; in [6], 50.7%. The growth is 62.6% in [7], 76.8% in [8] and 48.1% in experiment [9].

For `O=C(CSc1nc2ccccc2[nH]1)Nc1ccc(-c2nc3ccccc3s2)c(Cl)c1`, the growth in [10] is 20.4%; in [2] it was 2.26% (active); in experiment [3], -36.8% (active); in experiment [4], 21.8%; in experiment [6], 3.63% (active); in [7] it was -88.6% (active). For the same molecule, the growth in experiment [8] is 16%; in experiment [9] it was -58.1% (active).

With `CCCCN(CCCC)c1ccc(C(=N)c2ccc(N(CCCC)CCCC)cc2)cc1`, the growth was -98.6% (active) in experiment [1]; -64.5% (active) in experiment [2]; -90.3% (active) in experiment [3]; -94.8% (active) in experiment [4]; -95.9% (active) in experiment [5]; -83.5% (active) in experiment [6]. Besides, the growth in experiment [7] was -91.3% (active); in experiment [8], -81.1% (active); in experiment [9], -90.3% (active).

Take `Cc1ccc(CSC(=N)N)cc1C`: the growth in experiment [1] was 108%; in experiment [2], 111%; in experiment [3] it was 99.2%; in [4] it was 103%; in experiment [5] it was 104%; in [6] it was 111%. For the same molecule, the growth in experiment [7] is 114%; in experiment [8], 119%; in [9] it was 105%.

For `CN(C)CC(C(=O)c1ccccc1)c1ccccc1` (stereo unspecified), the growth in experiment [1] is 14.7%; in [2] it was 57.7%; in [3], 80%; in experiment [4], 54.8%; in experiment [5], 5.71% (active); in experiment [6], 93.1%. In addition, the results for the growth in [7], in experiment [8] and in experiment [9] were 33.7%, 32.7% and -1.12% (active), respectively.

Consider `Cc1ccc(NS(=O)(=O)c2cc(C)ccc2C)cc1`, for which the growth in experiment [1] was 57.9%; in [2], 54.1%; in [3] it was 57.4%; in [4], 47.6%; in experiment [5], 53.7%; in experiment [6], 30.7%. Moreover, the results for the growth in [7], in [8] and in experiment [9] were 45.4%, 73% and 8.87% (active), respectively.

For `CCc1cnc(=S)n(-c2ccccc2)c1`, the growth is 104% in [1]; 117% in experiment [10]; 107% in experiment [3]; 129% in experiment [4]; 100% in [5]; 101% in experiment [7]. The growth was 120% in experiment [8] and 106% in experiment [9].

`O=C(O)Cc1cccc(=O)c(O)c1C(=O)O`: the growth in [1] is 117%; in experiment [2] it was 92.5%; in experiment [3] it was 110%; in experiment [4], 112%; in [5] it was 107%; in [6], 117%. The growth in [7] is 110%; in [8], 103%; in experiment [9], 102%.

As to `Nc1cc2c(cc1C(=O)c1cccc(F)c1)OCCO2`, the growth was 109% in experiment [1]; 109% in experiment [2]; 102% in [3]; 104% in [4]; 98.4% in experiment [5]; 94.5% in [6]. For the same molecule, the growth in experiment [7] is 103%; in experiment [8] it was 93.4%; in experiment [9], 107%.

Take `CN(C)c1nc2c(N)ncnc2n1C1OC(CO)C(O)C1O` (stereo unspecified): the growth in [1] is 118%; in experiment [2], 88%; in [3] it was 116%; in experiment [4], 113%; in experiment [5] it was 105%; in experiment [6] it was 111%. The values for the growth in [7], in experiment [8] and in [9] were 101%, 105% and 102%, respectively.

In the case of `CC(=O)Nc1nc(N)nc(NC(C)=O)c1N=O`, the growth in [1] is 107%; in experiment [10] it was 124%; in experiment [3] it was 114%; in experiment [4] it was 135%; in experiment [5], 98.7%; in experiment [7], 105%. For the same molecule, the values for the growth in [8] and in experiment [9] were 113% and 104%, respectively.

Turning to `C=C(C)[C@@H]1C[C@@H]2Cc3cc(F)ccc3N1O2`, the growth in experiment [1] was 114%; in experiment [2], 83%; in experiment [3], 99.8%; in [4], 108%; in [5] it was 101%; in experiment [6], 106%. Moreover, the growth in [7] is 95.6%; in experiment [8], 99.1%; in experiment [9] it was 95.5%.

On to `O=S1(=O)CCC(N(/N=C/c2ccco2)c2ccccc2)C1` (stereo unspecified), for which the growth in [1] is 111%; in experiment [10] it was 123%; in [3], 112%; in experiment [4], 109%; in experiment [5] it was 102%; in [7], 98.1%. The growth was 95.1% in [8] and 100% in experiment [9].

`Clc1ccc(-c2nc3ccccc3s2)cc1Cl`: the growth is 112% in experiment [1]; 114% in [2]; 68% in [3]; 109% in [4]; 99.2% in [5]; 108% in [6]. Further, the growth in experiment [7] was 104%; in experiment [8], 114%; in experiment [9], 104%.

As for `Cc1c(C(N)=O)sc2c1c(=O)n(Cc1ccccc1)c1nnc(Nc3ccccc3)n21`, the growth in [1] is 89.3%; in experiment [2], 110%; in experiment [3], 105%; in experiment [4] it was 113%; in [5], 101%; in [6] it was 104%. Moreover, the figures for the growth in experiment [7], in [8] and in experiment [9] were 100%, 92.3% and 101%, respectively.
